The text below walks through data of PubChem BioAssay (NCATS).

Experiment [1] relates to Zika virus NS2B-NS3 protease (unlinked complex). Briefly: Primary screen GU Rhodamine qHTS for Zika virus inhibitors: Unlinked NS2B-NS3 protease assay (AID 1347159). Further: on the % scale 0 is the no-effect control and ±100 the full control effect; nearly all actives have a fitted effect of over 60% in size. The procedure, abridged:
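Percent inhibition derives from the 15-min fluorescence change (ex 480, em 540 nm), normalized to no-enzyme and no-inhibitor wells. Reactions contained 25 nM NS2B-NS3 complex and 1.5 microM substrate in 10 mM Tris-HCl pH 8.0.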

For experiment [2], the system named is Zika virus NS2B-NS3 protease (linked construct). Briefly: Primary screen NINDS Rhodamine qHTS for Zika virus inhibitors (AID 1347160). Further: on the % scale 0 is the no-effect control and ±100 the full control effect; nearly all actives have a fitted effect of over 55% in size. The essentials: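 In 10 mM Tris-HCl pH 8.0 containing 0.01% Tween 20, linked NS2B-NS3 protease (25 nM final) is exposed to test compounds for 15 min. Cleavage of 1.5 microM Rhodamine110 substrate is tracked by fluorescence over 15 min.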
For orientation: In qHTS, concentration-response curves come from the screen itself.

For experiment [3], the target named is Glutathione peroxidase 1 (Homo sapiens) (UniProt P07203). Nature of the experiment: Primary qHTS Assay for Inhibitors of Recombinant Selenoprotein Glutathione Peroxidase 1 (GPX1) (AID 1845191). Further: nearly all actives have a fitted effect of over 65% in size. The essentials:
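GR-coupled assay: compounds preincubated 30 min at room temperature with GPX1, then reaction started with CHP; final 10 nM GPX1, 1 mM GSH, 0.5 mM CHP, 0.5 mM NADPH, 100 nM GR, 0.01% BSA, pH 7.5 Tris buffer. NADPH fluorescence (340/450 nm) read at 0 and 15 min.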

Experiment [4] addresses Phospholipid hydroperoxide glutathione peroxidase GPX4 (Homo sapiens) (UniProt P36969). Briefly: Primary qHTS Assay for Inhibitors of Recombinant Selenoprotein Glutathione Peroxidase 4 (GPX4) (AID 1845192). Further: nearly all actives have a fitted effect of over 65% in size. The essentials:
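GR-coupled assay: recombinant GPX4 preincubated 30 min with compound at room temperature; final 200 nM GPX4, 1 mM GSH, 0.5 mM cumene hydroperoxide, 0.5 mM NADPH, 100 nM GR, 0.01% BSA, pH 7.5 Tris. NADPH fluorescence (340/450 nm) read at 0 and 15 min.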

The target of experiment [5] is Luciferin 4-monooxygenase (Photinus pyralis) (UniProt P08659). Nature of the experiment: Primary firefly luciferase (FLuc) qHTS assay for identification of artifact compounds. (AID 1845220). Further: nearly all actives have a fitted effect of over 60% in size. The settings on record: outcome: dose series up to 54.1 µM unless noted. The essentials:
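Titrated compounds were incubated 15 min at RT, protected from light, with luciferin and ATP at 10 uM; reaction started with 10 nM FLuc, luminescence imaged at 5 min, and concentration-response fitted by Hill equation.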

Experiment [6] in a line: Primary fluorescence-based thiol-reactive (MSTI) qHTS assay for identification of artifact compounds. (AID 1845221). Further: nearly all actives have a fitted effect of over 65% in size. The procedure, abridged: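 Compounds were incubated 1 h at room temperature in the dark with the MSTI probe (4 uM) in PBS pH 7.4, 2% DMSO. Signals were normalized between Acetyl-MSTI and MSTI.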
The subject of experiment [7] is Nanoluciferase (engineered Oplophorus gracilirostris luciferase). Nature of the experiment: Primary Nanoluciferase (NLuc) qHTS assay for identification of artifact compounds. (AID 1845222).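 Further: NLuc secreted into diluted conditioned medium of S16 cells; 0% = DMSO and -100% = no enzyme.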 The procedure, abridged: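 qHTS format, against NLuc in S16 cell-conditioned medium. Nano-Glo substrate 1:100 was added after 15 min at room temperature. Luminescence was taken after a further 5 min.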

In a further experiment the test system is CRL-7250. Briefly: Cytotoxic Profiling of Annotated Libraries Using Quantitative High-Throughput Screening (AID 1296008). Further: nearly all actives have a fitted effect of over 60% in size. Further: potency means the concentration at half of the fitted maximal effect. On max response: on the % scale 0 is the no-effect control and ±100 the full control effect. The conditions noted are these: Five cell lines viability, CellTiter-Glo ATP luminescence, 48-72 h; max response: active compounds read low. The essentials:
(§1)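 Cells exposed to compounds for 48 or 72 hr at 37 degrees Celsius. Viability read as ATP-coupled luminescence with CellTiter-Glo after 10 min at room temperature.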

In another experiment the test system is NIH3T3. The description is as above. The settings on record: Five cell lines viability, CellTiter-Glo ATP luminescence, 48-72 h; max response: active compounds read low. The procedure, abridged:
as §1

A further experiment has as its system C33A. Nature of the experiment: Primary qHTS to identify gynecologic anti-cancer compounds using libraries of approved drugs and bioactive compounds (AID 1345084). Further: nearly all actives have a fitted effect of over 55% in size. Further: potency means the concentration at half of the fitted maximal effect. The conditions noted are these: Gynecologic cancer cell panel viability, ATPlite luminescence, 48 h; series mostly up to 57.5 µM. The essentials: (§2)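 Luminescence from the ATPlite ATP-monitoring reagent indicates viable cell number; lower signal means cytotoxicity. Cells received compound 16 h after seeding and were exposed for 48 h across five concentrations.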

The test system of a further experiment is CAOV3. Described as above. The conditions noted are these: Gynecologic cancer cell panel viability, ATPlite luminescence, 48 h; series mostly up to 57.5 µM. The procedure, abridged: as §2
The next experiment concerns Hek293T. The description is as above. The settings on record: Gynecologic cancer cell panel viability, ATPlite luminescence, 48 h, control line for the selectivity index; series mostly up to 57.5 µM. The procedure, abridged:
as §2
For orientation: In ATP-based viability assays light output follows the ATP content of the culture.

Another experiment has as its system OV90. The description is as above. The settings on record: Gynecologic cancer cell panel viability, ATPlite luminescence, 48 h; series mostly up to 57.5 µM. The procedure, abridged: as §2
The subject of the next experiment is PA-1. The description is as above. The settings on record: Gynecologic cancer cell panel viability, ATPlite luminescence, 48 h; series mostly up to 57.5 µM. The procedure, abridged:
as §2

A further experiment concerns Tov-21-G. Described as above. The settings on record: Gynecologic cancer cell panel viability, ATPlite luminescence, 48 h; series mostly up to 57.5 µM. The essentials: as §2
Another experiment concerns Tov112D. Described as above. The conditions noted are these: Gynecologic cancer cell panel viability, ATPlite luminescence, 48 h; series mostly up to 57.5 µM. The procedure, abridged: as §2
A further experiment concerns JEG-3. The experiment is described as above. The conditions noted are these: Gynecologic cancer cell panel viability, ATPlite luminescence, 48 h; series mostly up to 57.5 µM. The procedure, abridged:
as §2

Experiment [8] concerns the target Calcium and integrin-binding protein 1 (Homo sapiens) (UniProt Q99828). Nature of the experiment: Primary qHTS for Identification of Calcium Integrin Binding Protein 1 (CIB1) Competitor (AID 1508620).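 Further: GST tagged CIB1 binding a fluorescein labelled alphaIIb integrin peptide tracer; top concentration of the series differs between compounds; on the % scale 0 is the no-effect control and ±100 the full control effect.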 The procedure, abridged:
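Fluorescence polarization competition: GST-tagged CIB1 (1 uM final) preincubated with compound 15 min at room temperature, then FITC-labelled alphaIIb peptide (100 nM final) added. After 15 min at room temperature, polarization read at Ex 480/Em 540.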

For a further experiment, the system named is CASKI. Briefly: Primary qHTS to identify gynecologic anti-cancer compounds using libraries of approved drugs and bioactive compounds (AID 1345084). Further: nearly all actives have a fitted effect of over 55% in size. Further: potency means the concentration at half of the fitted maximal effect. The conditions noted are these: Gynecologic cancer cell panel viability, ATPlite luminescence, 48 h; series mostly up to 57.5 µM. The procedure, abridged: as §2
A further experiment concerns Es-2. The experiment is described as above. The settings on record: Gynecologic cancer cell panel viability, ATPlite luminescence, 48 h; series mostly up to 57.5 µM. The procedure, abridged: as §2

Unmarked numbers belong to inactive results. Records with an inconclusive call do not appear. The source made the active and inactive calls. The call rests on the fitted dose curve; in most records, active means well fitted curve in the direction sought with a large enough effect; inconclusive means small, poorly fitted or top-dose-only effect, or another doubt; inactive means no such curve, though single readings can be large; an effect the other way counts as inactive or inconclusive.

Sequence of Glutathione peroxidase 1 (Homo sapiens) (P07203 whole entry, looked up): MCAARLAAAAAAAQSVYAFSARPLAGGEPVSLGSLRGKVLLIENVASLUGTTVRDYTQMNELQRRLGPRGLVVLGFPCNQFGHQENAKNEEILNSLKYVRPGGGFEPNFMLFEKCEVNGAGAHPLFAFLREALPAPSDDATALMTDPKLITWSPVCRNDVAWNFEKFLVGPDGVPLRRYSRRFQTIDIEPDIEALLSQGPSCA
Sequence of Phospholipid hydroperoxide glutathione peroxidase GPX4 (Homo sapiens) (P36969 whole entry, looked up): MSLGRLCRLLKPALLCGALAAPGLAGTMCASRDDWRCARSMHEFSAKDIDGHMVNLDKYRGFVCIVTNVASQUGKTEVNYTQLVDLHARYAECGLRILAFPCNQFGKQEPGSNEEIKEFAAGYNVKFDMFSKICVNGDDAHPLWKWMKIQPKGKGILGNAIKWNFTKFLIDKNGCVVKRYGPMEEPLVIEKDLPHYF
Sequence of Calcium and integrin-binding protein 1 (Homo sapiens) (Q99828 whole entry, looked up): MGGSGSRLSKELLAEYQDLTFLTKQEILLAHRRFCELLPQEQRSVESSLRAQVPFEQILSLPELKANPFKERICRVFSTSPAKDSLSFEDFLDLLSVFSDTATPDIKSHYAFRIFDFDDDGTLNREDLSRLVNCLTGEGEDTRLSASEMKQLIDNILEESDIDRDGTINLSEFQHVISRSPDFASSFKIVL

Consider `C=C(C)C(=O)O[C@H]1[C@@H]2[C@H](C)C(=O)O[C@@H]2C[C@@H](C)[C@@H]2C=CC(=O)[C@]21C`, for which the Potency result in experiment [1], in experiment [2], in [3], in experiment [4], in experiment [6] and in experiment [7] was “inactive” throughout. Also, the call in experiment [5] was inactive. Further, the Potency in the experiment on CRL-7250 is 2.86 µM (active); in the experiment with NIH3T3, 8.05 µM (active); with C33A, 12.6 µM (active); with CAOV3, 10 µM (active); with Hek293T, 5.62 µM (active); in the experiment with OV90, 3.55 µM (active). For the same compound, the Potency with PA-1 was 3.16 µM (active); in the experiment on Tov-21-G, 8.91 µM (active); in the experiment on Tov112D, 8.91 µM (active).
As for `CC[C@H](O)[C@@H](C)[C@H]1O[C@@H]1C[C@H](C)/C=C/C=C(\C)[C@H]1OC(=O)C[C@H](O)CC[C@@](C)(O)[C@@H](OC(C)=O)/C=C/[C@@H]1C`, the Potency result (in experiment [1]; in experiment [2]; in experiment [3]; in experiment [4]; in experiment [7]; with JEG-3) was “inactive” in each case. For the same compound, in [5], the outcome was inactive. In addition, the figures for the Potency in the experiment on CRL-7250 and with NIH3T3 were 0.0164 µM (active) and 0.0116 µM (active), respectively.
For the compound `C[C@@H]1O[C@@H](OC2CCC3(C=O)C(CCC4C3CCC3(C)C(C5=CC(=O)OC5)C(O)CC43O)C2)[C@H](O)[C@H](O)[C@H]1O[C@@H]1O[C@H](CO)[C@@H](O)[C@H](O)[C@H]1O` (stereo partly specified), the Potency entry (in [2]; in experiment [8]; in experiment [3]; in experiment [4]; in experiment [7]; in the experiment on CASKI) was “inactive” in each case. The outcome in experiment [5] is “inactive [at 25.7 µM]”. For the same compound, the Potency is 3.06 µM (active) in the experiment with CRL-7250; 5.62 µM (active) with C33A; 6.31 µM (active) with Es-2; 10 µM (active) in the experiment with Hek293T; 3.98 µM (active) in the experiment with Tov-21-G; 3.16 µM (active) in the experiment on Tov112D. In addition, the max response with NIH3T3 is 4.35%.
For the compound `c1ccc([C@@H]2C[C@H]2NC2CCNCC2)cc1`, the Potency entry in experiment [1], in [2], in experiment [8], in [3], in [4] and in experiment [6] was “inactive” throughout. Besides, the Potency entry with C33A, in the experiment on CAOV3, with CASKI, in the experiment with Es-2, in the experiment with Hek293T and in the experiment on JEG-3 was “inactive” each time. Also, the Potency result in the experiment with OV90, in the experiment with PA-1, in the experiment with Tov-21-G and in the experiment on Tov112D was “inactive” in each case. Further, the compound was classed as inactive in [5]. Moreover, the max response with CRL-7250 was -8.87%.
As for `CN1Cc2c(ccc3c2OCO3)[C@@H]2[C@H]1c1cc3c(cc1C[C@@H]2O)OCO3`, the Potency entry in experiment [1], in experiment [2], in [8], in experiment [3], in [4] and in experiment [6] was “inactive” in each case. Moreover, the Potency entry in experiment [7] was “inactive”. Also, in experiment [5], the result was inactive. Also, the Potency with CRL-7250 was 4.04 µM (active); in the experiment on NIH3T3, 2.55 µM (active); in the experiment with C33A, 7.08 µM (active); in the experiment on Es-2 it was 4.47 µM (active); in the experiment on PA-1, 4.47 µM (active); with Tov112D, 3.55 µM (active).
Regarding `CN(Cc1cccc(-c2ccncc2)c1)C(=O)Oc1ccc(-c2ccc(C(N)=O)cc2)cc1`, the Potency result in experiment [1], in [2], in experiment [8], in [3], in [4] and in experiment [6] was “inactive” in each case. Further, the Potency entry (in experiment [7]; in the experiment with C33A; in the experiment with CAOV3; in the experiment with CASKI; in the experiment with Es-2; with Hek293T) was “inactive” in each case. For the same compound, the Potency result in the experiment with JEG-3, with OV90, with PA-1, in the experiment on Tov-21-G and in the experiment with Tov112D was “inactive” throughout. In addition, the result (in experiment [5]; in the experiment on CRL-7250) was inactive. In addition, the max response in the experiment with NIH3T3 was 2.66%.
